In PubChem BioAssay:
Calls of active or inactive are those of the source.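 Rule for the calls, unless noted: active = inhibition at or above 50% at 10 µM; inactive = inhibition below 50%.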

Columns and labels:
[1] = inhibitors of TNFa-induced NFkB p65 translocation, primary screen, imaging, HUVEC, MLSMR starter and 10KST1 sets (AID 438;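 active = inhibition above 20% together with a positive visual image hit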;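 note: compound added about 3h40 before a 20 min TNFalpha stimulation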;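 for inhibition: signal is the nuclear over cytoplasmic p65 intensity ratio per well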); details: HUVEC TNFa-induced p65 nuclear translocation; cell count: measured here: nuclei count (cytotoxicity indicator), at 2.08 µM; inhibition: at 2 µM, stronger effect = higher value, 0% TNFa-plus-vehicle, 100% no-TNFa wells
[2] = reduction of polyQ htt aggregates in cells – imaging, exon1htt(103Q)mCFP cells, high-content imaging, primary screen (AID 483;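 active = visual image review flags a hit and inhibition of aggregation exceeds 20%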;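 note: compound exposure lasted 3 days before fixation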;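 for nuclei count: percent of the per-plate median nuclei count of sample wells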); details: exon1htt(103Q)mCFP cell line, aggregate imaging, at 2 µM; inhibition of aggregation: stronger effect = higher value; nuclei count: measured here: cell count, toxicity
[3] = endothelial E-selectin expression blockers – imaging, HUVEC, immunofluorescence, MLSMR starter and 10KST1 sets, primary screen (AID 487;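 active = visually confirmed hit in the image check and inhibition above 20%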;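 for inhibition: signal is fraction of cell area covered by stained E-selectin grains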;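 for nuclei count: 100% = median nuclei count of all wells on the same plate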); details: HUVEC TNFalpha-induced E-selectin immunofluorescence imaging, at 2 µM; inhibition: stronger effect = higher value; nuclei count: measured here: cell number, toxicity
[4] = molecular target: Voltage-gated potassium channel subunit beta-2 (Rattus norvegicus) (UniProt P62483); assay: inhibitors of rat Kvbeta2 reductase activity – biochemical, NADPH fluorescence, primary screen (AID 622;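 active = fluorescence slope higher than the sample average by over 3 SD, cut at about -0.22 in these data, passing the limit was not always enough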;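 note: slope of raw intensity against log time taken from 70 to 1610 s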); details: recombinant KvBeta, 4-cyanobenzaldehyde reduction, at 10 µM, stronger effect = higher value
[5] = molecular target: Voltage-gated potassium channel subunit beta-2 (Rattus norvegicus) (UniProt P62483); assay: enhancers of rat Kvbeta2 NADPH turnover – biochemical, NADPH fluorescence, primary screen (AID 623;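 active = NADPH fluorescence slope more negative than the mean of all samples by about 3 SD, 99.7% confidence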;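 note: fluorescence intensity change per second fitted from 20 to 320 s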); details: Recombinant KvBeta, NADPH fluorescence decrease slope, 10 min; at 10 µM; stronger effect = lower value
[6] = molecular target: Alpha-2C adrenergic receptor (Homo sapiens) (UniProt P18825); assay: compounds altering alpha2C-coupled GIRK flux – cell-based, HEK293 alpha2C/GIRK1/2, thallium flux, primary screen (AID 624;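 active = fluorescence slope after compound addition differing from the mean of all screened samples at 99.7% confidence, in either direction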;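 note: slope of fluorescence ratio to pre-addition baseline per second over 15 to 24 s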); details: thallium flux BTC fluorescence, at 10 µM, actives lie on both sides
[7] = blockers of RIG-like receptor reporter activation – cell-based, Sendai virus stimulus, luciferase, 10K MLSCN set, TLR/RLR signaling modifier project, primary screen (AID 602276); details: HEK293 RL24 IRF3 luciferase reporter, at 10 µM, stronger effect = higher value;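 note: firefly luciferase from ISG56 promoter only with Renilla not read in this screen; 0% = Sendai virus plus DMSO and 100% = medium plus DMSO without virus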
[8] = TLR3 IRF3 reporter activation blockers – cell-based, poly I:C stimulus, luciferase, 10K MLSCN set, primary screen (AID 602277;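 active = inhibition of the reporter signal at or above 50%; inactive = inhibition below 50%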); details: HEK293-TLR3 RL24 IRF3 luciferase reporter, at 10 µM, stronger effect = higher value

Chain of Alpha-2C adrenergic receptor (Homo sapiens) (P18825 whole entry, looked up): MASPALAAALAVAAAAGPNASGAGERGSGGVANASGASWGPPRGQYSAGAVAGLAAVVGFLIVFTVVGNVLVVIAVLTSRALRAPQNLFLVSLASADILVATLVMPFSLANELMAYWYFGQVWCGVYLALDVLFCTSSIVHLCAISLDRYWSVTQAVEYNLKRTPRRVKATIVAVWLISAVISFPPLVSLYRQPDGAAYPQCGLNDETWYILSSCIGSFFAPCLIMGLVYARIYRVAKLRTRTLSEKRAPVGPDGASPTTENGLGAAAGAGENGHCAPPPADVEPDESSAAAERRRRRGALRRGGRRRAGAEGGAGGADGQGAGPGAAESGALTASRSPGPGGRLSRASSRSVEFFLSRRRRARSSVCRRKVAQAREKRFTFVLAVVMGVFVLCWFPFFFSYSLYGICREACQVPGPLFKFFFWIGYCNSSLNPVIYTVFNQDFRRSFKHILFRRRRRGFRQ
Chain of Voltage-gated potassium channel subunit beta-2 (Rattus norvegicus) (P62483 whole entry, looked up): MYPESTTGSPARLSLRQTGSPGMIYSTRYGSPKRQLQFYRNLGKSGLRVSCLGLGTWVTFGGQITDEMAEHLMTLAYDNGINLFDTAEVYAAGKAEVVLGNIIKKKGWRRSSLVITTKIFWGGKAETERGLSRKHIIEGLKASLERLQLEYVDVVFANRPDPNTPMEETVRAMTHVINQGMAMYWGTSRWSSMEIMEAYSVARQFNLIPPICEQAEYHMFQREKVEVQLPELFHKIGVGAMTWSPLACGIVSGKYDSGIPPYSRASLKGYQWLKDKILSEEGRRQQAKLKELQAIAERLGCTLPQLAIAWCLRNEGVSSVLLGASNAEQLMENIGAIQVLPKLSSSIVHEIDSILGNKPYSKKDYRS

Compound	cell count [1]	inhibition [1]	inhibition of aggregation [2]	nuclei count [2]	inhibition [3]	nuclei count [3]	fluorescence slope [4]	NADPH fluorescence slope [5]	slope [6]	inhibition [7]	inhibition [8]
O=C(NCc1ccccc1)C1CCN(S(=O)(=O)c2cccc3cccnc23)CC1	823	-3% (inactive)	19% (inactive)	65.6%	-37.7% (inactive)	111%	-0.57 (inactive)	1.3e-05 (inactive)	0.00702 (inactive)	-3.36% (inactive)	33.1% (inactive)
CCOC(=O)N1CCC(NC(=O)CCC(=O)N2CC(C)Oc3ccc(Cl)cc32)CC1 (centres undefined)	326	12.5% (inactive)	-2.6% (inactive)	81.9%	13.6% (inactive)	89%	-0.369 (inactive)	-5e-05 (inactive)	0.00486 (inactive)	7.09% (inactive)	6.64% (inactive)
COc1ccc(C2(C(=O)Nc3c(C)n(C)n(-c4ccccc4)c3=O)CCCC2)cc1OC	712	1.6% (inactive)	-9.8% (inactive)	76.1%	-52.3% (inactive)	104%	-0.427 (inactive)	2.3e-05 (inactive)	0.00772 (inactive)	13.1% (inactive)	14.9% (inactive)
O=C(O)c1cccc(COCC(F)(F)C(F)F)c1	714	-9% (inactive)	17.2% (inactive)	101%	-16.8% (inactive)	102%	-0.497 (inactive)	-4.4e-05 (inactive)	0.00506 (inactive)	5.99% (inactive)	5.49% (inactive)
Cc1onc(-c2ccccc2)c1C(=O)N1CCOCC1	619	-3.5% (inactive)	-7.5% (inactive)	113%	-39.2% (inactive)	106%	-0.327 (inactive)	7.5e-06 (inactive)	0.00368 (inactive)	12.5% (inactive)	20.9% (inactive)
CCOC(=O)N1CCN(C(=O)COc2cc(=O)n(C)c3ccccc23)CC1	341	1.7% (inactive)	-0.1% (inactive)	94.2%	1.7% (inactive)	118%	-0.565 (inactive)	4.1e-05 (inactive)	0.00524 (inactive)	-5.65% (inactive)	-23.1% (inactive)
CCOCCn1c(CN2CCN(c3cccc(Cl)c3)CC2)nc2c1c(=O)n(C)c(=O)n2C	743	-15.7% (inactive)	-5.1% (inactive)	104%	-20% (inactive)	103%	-0.592 (inactive)	-4.2e-05 (inactive)	0.00703 (inactive)	1.6% (inactive)	22.6% (inactive)
O=C(c1cnc2n(c1=O)CCS2)N(C1CCCCC1)C1CCCCC1	649	-6.9% (inactive)	6.9% (inactive)	97.5%	-47.3% (inactive)	122%	-0.42 (inactive)	-4.8e-05 (inactive)	0.00465 (inactive)	11% (inactive)	39.3% (inactive)
O=C(CN(Cc1cccs1)C(=O)CNS(=O)(=O)c1ccccc1)NCc1ccco1	473	-4.2% (inactive)	-5% (inactive)	104%	-65.9% (inactive)	98.5%	-0.594 (inactive)	3.8e-05 (inactive)	0.00631 (inactive)	-8.34% (inactive)	-2.97% (inactive)
O=C(CSc1nnc(SCc2ccc(Cl)cc2)s1)N1CCN(C(=O)c2ccco2)CC1	236	42.2% (active)	-21.7% (inactive)	116%	-194% (inactive)	152%	-0.519 (inactive)	-0.000144 (inactive)	0.00593 (inactive)	-1.92% (inactive)	-7.44% (inactive)
CCOC(=O)c1cc(-c2nnc(-c3ccc(Oc4ccccc4)cc3)o2)c(C)nc1C	761	-3.9% (inactive)	17.5% (inactive)	102%	-20.7% (inactive)	110%	-0.499 (inactive)	-2.6e-05 (inactive)	0.0114 (active)	7.09% (inactive)	12.2% (inactive)
CC1CC(C)CN(CC(=O)Nc2ccc(S(N)(=O)=O)cc2)C1 (centres undefined)	368	1.4% (inactive)	-27.5% (inactive)	113%	30.9% (inactive)	96.7%	-0.517 (inactive)	-3e-05 (inactive)	0.00537 (inactive)	7.84% (inactive)	12.5% (inactive)
Nc1scc(-c2ccncc2)c1Cl	349	-0.2% (inactive)	23% (inactive)	94.4%	-2.4% (inactive)	107%	-0.386 (inactive)	1.9e-05 (inactive)	0.00535 (inactive)	-19.6% (inactive)	-65.9% (inactive)
Cc1ccc(C2CC(c3ccc(C)cc3)n3nc(N)nc3N2)cc1 (centres undefined)	871	2.8% (inactive)	15.1% (inactive)	95.1%	-71.7% (inactive)	116%	-0.613 (inactive)	-1.7e-05 (inactive)	0.00808 (inactive)	-11.6% (inactive)	0.814% (inactive)
CCOc1ccccc1N(C(=O)c1ccco1)C(C(=O)NC1CCCC1)c1cccnc1 (centres undefined)	634	-9.3% (inactive)	12.2% (inactive)	79.6%	10% (inactive)	116%	-0.563 (inactive)	2.3e-05 (inactive)	0.00563 (inactive)	-2.81% (inactive)	13.5% (inactive)
CC(=O)c1cccc(NC(=O)NCc2ccccn2)c1	655	-6.1% (inactive)	-1.1% (inactive)	132%	-41.1% (inactive)	119%	-0.424 (inactive)	-4.2e-05 (inactive)	0.00223 (inactive)	-8.72% (inactive)	-125% (inactive)
Fc1ccc(-c2nnc(CN3CCN(c4ncc(C(F)(F)F)cc4Cl)CC3)o2)cc1	405	-14.7% (inactive)	8.2% (inactive)	111%	-9.8% (inactive)	124%	-0.435 (inactive)	-8.4e-06 (inactive)	0.00518 (inactive)	8.36% (inactive)	-7.66% (inactive)
CCC(=O)N1CCN(c2nc(-c3ccccc3)c3c(c2C#N)CCCC3)CC1	501	6.3% (inactive)	0.7% (inactive)	98.3%	-27.6% (inactive)	108%	-0.317 (inactive)	-8.2e-07 (inactive)	0.00519 (inactive)	13.4% (inactive)	44.4% (inactive)
O=C(C1=C(O)C(=O)N(Cc2ccccc2)C1c1ccncc1)c1ccco1 (centres undefined)	382	8.3% (inactive)	-3.4% (inactive)	116%	-216% (inactive)	143%	-0.192 (inactive)	2.5e-06 (inactive)	0.0062 (inactive)	-5.31% (inactive)	2.12% (inactive)
